# From PMC5540273 (PLoS ONE, 2017)
# How the values were obtained:
# MST1 = tested on: T1, MST1
# T1 construct: gene STK4
# MEK5 = tested on: T2, MEK5
# T2 construct: gene MAP2K5
# MEK1 = tested on: T3, MEK1
# T3 construct: gene MAP2K1
# MEK6 = tested on: T4, MEK6
# T4 construct: gene MAP2K6
# NDR1 = tested on: T5, NDR1
# T5 construct: gene STK38
# MRCKB = tested on: T6, MRCKB
# T6 construct: gene CDC42BPB
# MINK = tested on: T7, MINK
# T7 construct: gene MINK1
# MEK2 = tested on: T8, MEK2
# T8 construct: gene MAP2K2
# MLK1 = tested on: T9, MLK1
# T9 construct: gene MAP3K9
# MST3 = tested on: T10, MST3
# T10 construct: gene STK24
# 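Further: kd values determined as follow-up on hits from a single-replicate KINOMEscan panel screen.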
smiles,measurement,setting,value
Nc1ncnc2[nH]c(-c3ccccc3)nc12 [AH5015],Kd,MST1,> 10000 nM
Fc1cc(Cl)ccc1Nc1ccnc2cc(I)ccc12 [GW551191],Kd,MST1R,> 10000 nM
CSc1nn2c(=O)cc(N3CCOCC3)nc2n1Cc1cccc(C(F)(F)F)c1C [GSK2363608],Kd,MST4,> 10000 nM
O=C(Nc1n[nH]c2cc(-c3cccc(F)c3F)ccc12)C1CC1 [SB-733894],Kd,MYLK2,92 nM
O=C(Nc1n[nH]c2nc(-c3nccs3)c(Br)cc12)C1CC1 [SB-742251],Kd,MYLK2,160 nM
COc1ccc(Nc2nccc(-c3cccc(NC(=O)c4cc5cc(F)ccc5[nH]4)c3)n2)cc1 [GSK1229782],Kd,MEK5,200 nM
Cc1ccc(NC(=O)Nc2cc(C(C)(C)C)nn2-c2ccccc2)cc1 [GSK1014915],Kd,MKNK2,370 nM
Cl.NC(=O)c1cccc(Nc2nccc(Nc3ccc(Oc4cccc(Cl)c4)c(Cl)c3)n2)c1 [GW659008],Kd,MEK5,34 nM
Cc1cccc(-c2nc(Nc3cccc(C(N)=O)c3)c3ccccc3n2)n1 [GW876019],Kd,MEK1,> 10000 nM
COc1cc2ncnc(Nc3ccc4nc(-c5ccccc5)[nH]c4c3)c2cc1OC.Cl [GW282450],Kd,MEK5,670 nM
CCn1c(-c2ccccn2)nc2cnccc21 [SB-736398],Kd,MEK6,> 10000 nM
CCCc1ccc(S(=O)(=O)NC2CCN(c3ccnc(Nc4ccc(F)cc4)n3)C2)cc1 (centres unmarked) [GSK1379715],Kd,MEK6,> 10000 nM
Cc1ccc(C(=O)Nc2ccc(Nc3ccnc4cc(-c5ccccn5)ccc34)cc2O)cc1.Cl [GW440146],Kd,MEK5,4.7 nM
CC(C)(C)c1ccc(C(=O)Nc2cn3cc(Cl)ccc3n2)cc1,Kd,NDR1,> 10000 nM
Cl.O=C(Nc1cccc(-c2nn3ncccc3c2-c2ccnc(Nc3cccnc3)n2)c1)c1c(F)cccc1F [GSK312879],Kd,MEK5,230 nM
Cc1cccc(-c2nc(C)cc(Nc3ccncc3)n2)n1 [GSK257997],Kd,MRCKB,580 nM
CC(C)(C)c1ccc(C(=O)Nc2cn3cc(-c4cccnc4)ccc3n2)cc1,Kd,MEK5,190 nM
O=C1NC(=O)C(N2CCc3ccccc32)=C1c1ccccc1Cl [SB-373598],Kd,MST1,> 10000 nM
Cn1cncc1-c1ccc2ncnc(Nc3ccc(OCc4ccccc4)cc3)c2c1 [GW320571],Kd,MEK5,450 nM
Cc1ccc(-c2cc(-c3c[nH]nc3-c3ccccn3)ccn2)cc1 [GW684088],Kd,MINK,61 nM
COc1cccc(NC(=O)NC2CCN(c3ccnc(Nc4ccc(F)cc4)n3)C2)c1 (centres unmarked) [GSK1379721],Kd,MAP4K4,> 10000 nM
same,Kd,MAP4K5,> 10000 nM
same,Kd,MEK5,500 nM
Fc1cc(Cl)ccc1Nc1ccnc2cc(-c3ccc(CN4CCCCC4)o3)ccc12 [GW560116],Kd,MEK2,> 10000 nM
same,Kd,MEK5,890 nM
COc1ccc(CNC(=O)NC2CCN(c3ccnc(Nc4cc(OC)c(OC)c(OC)c4)n3)C2)cc1 (centres unmarked) [GSK1379748],Kd,MEK5,95 nM
COc1ccc2nc(-c3cccc(C)n3)nc(Nc3ccncc3)c2c1 [GSK204919],Kd,MRCKB,520 nM
COc1cc(Nc2nccc(N3CCC(NC(=O)Nc4cc(C)ccc4C)C3)n2)cc(OC)c1OC (centres unmarked) [GSK1379762],Kd,MEK5,53 nM
O=C(Nc1n[nH]c2nc(-c3nccs3)c(Br)cc12)C1CCCC1 [SB-742609],Kd,MYLK2,130 nM
Cc1ccc(NC(=O)Nc2cccc(Cl)c2)cc1-c1ccc(C(=O)Nc2ccncc2)cc1 [GSK1398468],Kd,MEK1,> 10000 nM
same,Kd,MYO3A,> 10000 nM
COc1ccccc1CNC(=O)c1cc(C(=O)c2ccccc2C)c[nH]1 [GSK364507],Kd,MARK1,> 10000 nM
COc1cc2ncn(-c3cc(OCC4CCCO4)c(C(N)=O)s3)c2cc1OC (centres unmarked) [GSK204607],Kd,MEK5,81 nM
same,Kd,MYLK4,500 nM
NC(=O)c1nnc2ccccc2c1N,Kd,MLK1,> 10000 nM
same,Kd,NEK10,430 nM
COc1cc2nccc(Nc3ccc(NC(=O)c4ccc(C)cc4)c(O)c3)c2cc1OC.Cl [GW440132],Kd,MEK5,8.7 nM
CS(=O)(=O)c1ccc(-c2c(-c3ncn[nH]3)sc(N3CCOCC3)c2C#N)cc1,Kd,MST3,> 10000 nM
